Compound activity from PubChem.
Shown are actives, neighbours in structure and some others; about 27% of the full set was active somewhere.
Cav3 T inh: human Cav3.2 channel inhibition, primary screen | Cav3.2-expressing cells, Fluo-4 calcium fluorescence FDSS; active compounds read low | B-score at 10 µM | hit rate 4% among 100,000 | AID 449739;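 active = single-dose well whose peak fluorescence ratio is a statistical outlier from its plate by either plate-standardised score or position-corrected B-score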
CYP2C9 inh: blocks human cytochrome P450 2C9; P11712; CYP2C9 Supersomes, luciferin-H conversion, luminescence; inhibition, % at 5 µM; hit rate 20% among 96,000; AID 777;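 active = blocking of liver enzyme CYP2C9 beyond about 50% at 5 µM, limit read from the data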
Target sequence (P11712 whole entry, looked up): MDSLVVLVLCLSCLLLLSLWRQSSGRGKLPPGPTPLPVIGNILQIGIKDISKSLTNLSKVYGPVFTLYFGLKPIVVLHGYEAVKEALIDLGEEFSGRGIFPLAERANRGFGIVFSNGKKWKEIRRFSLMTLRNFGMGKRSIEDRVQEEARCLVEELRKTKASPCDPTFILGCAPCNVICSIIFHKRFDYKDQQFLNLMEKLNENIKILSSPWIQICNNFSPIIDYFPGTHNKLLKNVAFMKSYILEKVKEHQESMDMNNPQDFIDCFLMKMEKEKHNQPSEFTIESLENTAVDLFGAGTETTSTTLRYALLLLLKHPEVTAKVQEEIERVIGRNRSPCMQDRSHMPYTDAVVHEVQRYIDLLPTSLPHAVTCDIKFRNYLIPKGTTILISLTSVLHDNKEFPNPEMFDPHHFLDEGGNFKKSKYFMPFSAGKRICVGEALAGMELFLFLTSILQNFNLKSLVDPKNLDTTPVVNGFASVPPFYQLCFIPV
CYP2C19 activ: increases human CYP2C19 enzyme activity. P33261. recombinant CYP2C19, luciferin-H EGE luminescence; active compounds read high; 0 = fully inhibited enzyme, 1 = untreated enzyme. activation factor at 5 µM. 96,000 tested, under 10 active. AID 1025;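 active = activation factor of at least 2 at 5 µM in the primary screen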;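 note: 0 = wells with 2.5 mM tranylcypromine and 1 = vehicle-only wells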
CYP2C9 activ: CYP2C9 (human) activation | recombinant CYP2C9, luciferin-H conversion, luminescence; active compounds read high; factor 1 = untreated enzyme, 0 = blocked | AID 1024 | hit rate 1.4% among 96,000 | P11712 | activation factor at 5 µM;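 active = activation factor of 2 or more for CYP2C9 at a 5 µM dose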;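 note: 0 = sulfaphenazole-blocked wells and 1 = vehicle-only wells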
CYP2C19 inh: blocks human cytochrome P450 2C19; P33261; CYP2C19 Supersomes, luciferin-H EGE luminescence, 30 min; inhibition, % at 5 µM; hit rate 21% among 96,000;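 active = CYP2C19 inhibition above a set limit at 5 µM in the primary screen, cut at about 50% in these data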;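 note: plate controls were negative control wells for no effect and 2.5 mM tranylcypromine positive control for full effect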
PTK2B oligo ant: blocks oligomerization of human Pyk2 in cells; Q14289; Q293 cells, Pyk2 FERM NanoBiT luminescence; active compounds read low; z-score (the deposit names both 25 µM and 10 µM); hit rate 0.83% among 99,000; AID 1347419;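 active = Z-score of -3 or lower, scaled per plate to the spread of control and sample wells; inactive = z-score above -3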;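 note: negative z-score means lost luminescence so less FERM oligomerization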
Numbers without * were called inactive; nt = no result given.

SMILES | Cav3 T inh | CYP2C9 inh | CYP2C19 activ | CYP2C9 activ | CYP2C19 inh | PTK2B oligo ant
O=C(Nc1ccc(Cl)cc1)C1=Cc2ccccc2OC1 | -0.0578 | 10.2 | 0.7 | 0.9 | 29.2 | 0.42
CCCCNC(=O)[C@H](CSCc1ccccc1)N1Cc2ccccc2C1=O | -1.49 | nt | nt | nt | nt | nt
N#Cc1nc(-c2ccccc2Cl)oc1NCc1ccco1 | -3.62 | 82.6* | 0.4 | 0.2 | 63.8* | -1.37
Cc1cc(NC(=O)C2CCCN(S(=O)(=O)c3c(C)noc3C)C2)n[nH]1 (centres undefined) | 0.0522 | 3.6 | 0.9 | 1 | 6.7 | nt
CCOC(=O)c1ccc(CNS(=O)(=O)c2c(C)ccc3nsnc23)o1 | -0.0454 | 41.9 | 0.7 | 0.6 | 27.0 | -0.21
CC(C)=CCOc1ccc([C@@H]2COc3c(ccc4c3C=CC(C)(C)O4)C2)c(O)c1 | 0.329 | nt | nt | nt | nt | nt
CC(C)C(OC(=O)c1cc2occc2n1C)C(=O)NCc1ccc2c(c1)OCO2 (centres undefined) | -2.36 | 85.3* | 0.3 | 0.1 | 73.7* | -0.43
COc1ccc2c3c(cccc13)OCC2=O | -0.627 | 40.3 | 0.5 | 0.6 | 51.3* | 0.18
COc1ccc(CCNC(=O)CSc2nc(N)c3c(C)c(C)oc3n2)cc1OC | 1.29 | 40.2 | 0.4 | 0.6 | 62.4* | 0.03
O=C(c1cnn2ccccc12)N(Cc1ccco1)C1CCCC1 | 0.2 | 47.0 | 0.4 | 0.5 | 59.5* | nt
Cn1nc(-c2ccc(N3CCOCC3)c(NS(=O)(=O)c3ccc(Cl)cc3)c2)c2ccccc2c1=O | 2.25 | 84.3* | 0.1 | 0.2 | 85.5* | -0.09
CC(=O)Nc1cccc(NC(=O)CSc2nc(C)c(C)c(C)c2C#N)c1 | 0.879 | 18.9 | 0.3 | 0.8 | 67.4* | -0.46
Cc1cc2ncn(/N=C/c3cc(Br)ccc3O)c2cc1C | 0.473 | 61.1* | 0.7 | 0.4 | 31.4 | nt
CCCCn1c(-c2ccccc2)cnc1SCC(=O)NCCc1ccc(OC)c(OC)c1 | -4.47* | 89.6* | 0 | 0.1 | 95.5* | -0.18
O=c1c2cc3c(cc2[nH]c(=S)n1Cc1ccco1)OCO3 | nt | 11.3 | 0.2 | 0.9 | 77.6* | -0.34
Nc1c(-c2ccc(Cl)cc2)cnn1C1CCS(=O)(=O)C1 (centres undefined) | 0.993 | -6.5 | 1 | 1.1 | -1.1 | 0.8
CCC(C)C(NC(=O)c1ccccc1NC(=O)c1ccc(OC)cc1)C(=O)NCc1ccco1 (centres undefined) | 0.581 | 89.0* | 0.2 | 0.1 | 76.1* | -1.62
O=C(c1ccccc1Cl)N1CCC(c2nc3c(nnn3Cc3ccco3)c(=O)[nH]2)CC1 | 0.857 | nt | nt | nt | nt | nt
Brc1ccc(C2C3=C(Nc4ncnn42)c2ccccc2OC3c2ccncc2)cc1 (centres undefined) | -4.93* | 89.4* | 0.4 | 0.1 | 55.3* | -3.77*
Cc1cc(C(=O)CN2C(=O)NC3(CCCc4ccccc43)C2=O)c(C)n1Cc1cccs1 (centres undefined) | -7.44* | 44.2 | 1 | 0.6 | 1.3 | 0.25
O=C(Nc1ccccc1Cl)c1ccccc1Cl | 0.0172 | -35.6 | 0.8 | 1.4 | 18.7 | 0.02
Cc1ccc(NCc2nnc(SC(C)C(=O)N/N=C/c3ccc(C)o3)n2-c2ccccc2)cc1 (centres undefined) | -1.03 | 9.3 | 0.7 | 0.9 | 28.8 | 1.22
CC(=O)c1c(C(C)=O)c(C)n(Cc2ccc(Cl)cc2)c1C | 0.0161 | 32.6 | 0.1 | 0.7 | 86.5* | 0.79
O=C(CN1CCC(O)(c2ccc3c(c2)OCO3)CC1)OC1CCCCC1 | 0.0378 | 36.4 | 0.5 | 0.6 | 53.7* | 0.39
CC(=O)N1CCc2cc(Br)cc(S(=O)(=O)NCCN3CCCCC3C)c21 (centres undefined) | 0.428 | 1.6 | 0.9 | 1 | 7.8 | -0.54
SMILES | Cav3 T inh | CYP2C9 inh | CYP2C19 activ | CYP2C9 activ | CYP2C19 inh | PTK2B oligo ant
CC(C)C(OC(=O)c1cccs1)C(=O)NCc1ccco1 (centres undefined) | 0.529 | 41.9 | 0.4 | 0.6 | 59.8* | 0.66
Cn1cccc1-c1nc2ccccc2n1Cc1ccccc1 | -4.73* | 25.5 | 0.7 | 0.7 | 26.4 | -0.57
CCOC(=O)c1ccc(N2C(=O)C(O)=C(C(C)=O)C2c2ccccn2)cc1 (centres undefined) | 0.13 | 51.7* | 1.1 | 0.5 | -6.2 | 0.5
Cc1nn(C)c(C)c1S(=O)(=O)N1CCCC(C(=O)N2CCN(c3ccccc3)CC2)C1 (centres undefined) | nt | 39.9 | 0.4 | 0.6 | 57.8* | nt
CCOc1ccc(-c2nc(C)c(C(C)=O)n2O)cc1 | -0.483 | 33.5 | 0.8 | 0.7 | 17.8 | 0.35
Cc1ccccc1S(=O)(=O)Cc1ccc(C(=O)N2CCN(C3CCCCC3)CC2)o1 | 0.552 | nt | nt | nt | nt | nt
COc1ccc(OC)c(C(=O)COC(=O)CNC(=O)C2CCCCC2)c1 | 0.00392 | -34.9 | 0.8 | 1.3 | 22.4 | 0.59
COc1cc(C(=S)N2CCCCC2)ccc1OCC(=O)N1CCCC1 | 0.0485 | 31.6 | 0.8 | 0.7 | 24.1 | -0.02
COc1ccc(C2c3c(-c4cc(Cl)c(C)cc4O)n[nH]c3C(=O)N2Cc2cccnc2)cc1OC (centres undefined) | 1.15 | 92.7* | 0.1 | 0.1 | 85.7* | -3.86*
Cc1nc(N2C(=O)C(=O)/C(=C(/O)c3ccccc3)C2c2ccco2)sc1C (centres undefined) | -2.98 | 60.6* | 0.5 | 0.4 | 53.1* | -0.18
COc1ccc(S(=O)(=O)Nc2ccc3ccccc3c2)cc1C | -1.49 | 100.3* | 0 | 0 | 100.3* | -3.23*
CCOC(=O)C1CCN(C(=O)Nc2ccccc2Cl)CC1 | 0.492 | 5.4 | 0.4 | 0.9 | 64.8* | 0.6
CCN(CC)C(=O)CSc1nnc(CNc2ccc(F)cc2)o1 | 0.402 | -6.7 | 1.1 | 1.1 | -9.2 | 0.41
Cc1ccc(/C=N/Nc2nc3ccccc3[nH]2)s1 | nt | nt | nt | nt | nt | -2.23
Cc1ccc(Cn2ccc(NC(=O)c3c(-c4ccccc4Cl)noc3C)n2)cc1 | -5.52* | 51.5* | 0.7 | 0.5 | 25.1 | -1.2
COC(=O)c1ccccc1NC(=S)NC(NC(=O)COc1ccccc1)C(Cl)(Cl)Cl (centres undefined) | nt | 9.8 | 1 | 0.9 | -0.1 | 0.17
COC(=O)C(C)Sc1nc2c(c(=O)[nH]c(=O)n2C)n1CCC(C)C (centres undefined) | 1.62 | nt | nt | nt | nt | 0.7
N=c1ccccn1CC(O)COc1ccccc1 (centres undefined) | 0.0413 | -7.2 | 1 | 1.1 | 4.1 | 0
O/N=C(/CN(O)/C=C1/C=CC=N1)c1cccs1 | -0.0282 | 3.9 | 0.9 | 1 | 10.1 | 0.07
Oc1ccc(-c2nc3ncccn3c2Nc2ccc3c(c2)OCCO3)cc1 | -0.0827 | 69.7* | 0.5 | 0.3 | 48.1 | 0.28
CCn1c(=NC(=O)CSC(C)=O)sc2cc(F)ccc21 | -10.6* | 2.3 | 0.5 | 1 | 47.2 | -0.47
Cc1ccc(NC(=O)CSc2n[nH]c(-c3ccncc3)n2)cc1 | 0.966 | 94.4* | 0.4 | 0.1 | 61.5* | -0.71
